According to the antibiotic and cytotoxicity screens of Wong et al. (2023):
Out of some 39,000 compounds screened, about 500 (1.3%) were called active. Shown is part of a subset that was picked to be rich in actives.

system: S. aureus RN4220; test: growth inhibition call (relative growth <= 0.2); conditions: 50 µM

Row | SMILES | growth inhibition call
1 | COc1ccc2c(c(Br)c(C(=O)O)n2CCCOc2cccc3ccccc23)c1-c1ccccc1C | active
2 | O=C(C[C@H]1CC[C@H]2[C@@H](COC[C@H](O)CN2C(=O)Nc2cccc(Cl)c2)O1)NCCCN1CCOCC1 | inactive
3 | Cc1ccc(S(=O)(=O)Nc2ccc3c(c2)C(=O)N([C@H](C)CO)C[C@@H](C)[C@H](CN(C)S(=O)(=O)c2ccc(C)cc2)OCCCC[C@H](C)O3)cc1 | inactive
4 | C[C@H](CO)N1C[C@H](C)[C@@H](CN(C)S(=O)(=O)c2cn(C)cn2)Oc2ccc(NC(=O)NC3CCCCC3)cc2CC1=O | inactive
5 | C[C@H](CO)N1C[C@H](C)[C@@H](CN(C)CC2CC2)OCCCC[C@H](C)Oc2ccc(NC(=O)CCCCCC(=O)Nc3ccccc3N)cc2C1=O | inactive
6 | C[C@H](O)C#Cc1ccc2c(c1)O[C@H](CN(C)C(=O)c1ccccc1)[C@H](C)CN([C@H](C)CO)S2(=O)=O | inactive
7 | CON=C1CN(c2nc3c(cc2F)c(=O)c(C(=O)O)cn3C2CC2)CC1CN.CS(=O)(=O)O (configuration not stated) | active
8 | CC(C)NC(=O)N(C)C[C@@H]1OCCCC[C@@H](C)Oc2ccc(NS(=O)(=O)c3cn(C)cn3)cc2C(=O)N([C@H](C)CO)C[C@H]1C | inactive
9 | CCCCC[C@@H](O)C[C@@H](O)CC(=O)O[C@@H](CCCCC)C[C@@H](O)CC(=O)OC[C@@H](O)[C@@H](O)[C@@H](O)[C@@H](O)CO | inactive
10 | C[C@@H]1CN([C@@H](C)CO)C(=O)Cc2cc(NC(=O)NC3CCCCC3)ccc2O[C@H]1CN(C)C(=O)Nc1ccc(C(F)(F)F)cc1 | inactive
11 | C[C@@H]1CN([C@@H](C)CO)C(=O)c2cc(NC(=O)Cn3cnnn3)ccc2O[C@H]1CN(C)CC1CCCCC1 | inactive
12 | C[C@@H]1CN([C@@H](C)CO)C(=O)c2cc(NS(=O)(=O)c3cn(C)cn3)ccc2O[C@@H]1CN(C)S(=O)(=O)c1cccs1 | inactive
13 | COc1ccc2c3c([nH]c2c1)[C@@H](CO)N(Cc1ccc(cc1)Cl)C[C@]13CCN(CC1)Cc1ccccc1 | inactive
14 | COc1cccc(C#Cc2cnc3c(c2)C(=O)N([C@@H](C)CO)C[C@@H](C)[C@@H](CN(C)C(=O)C2CCOCC2)O3)c1 | inactive
15 | CC(=O)O[C@@H]1[C@@H]2OC(=O)[C@H](OC(C)=O)[C@@H]2O[C@H]1n1ccc(=O)[nH]c1=O | inactive
16 | COC1C=COC2(C)Oc3c(C)c(O)c4c(O)c(c(C=NN5CCN(C6CCCC6)CC5)c(O)c4c3C2=O)NC(=O)C(C)=CC=CC(C)C(O)C(C)C(O)C(C)C(OC(C)=O)C1C (configuration not stated) | inactive
17 | C=C1c2cccc(O)c2C(=O)[C@@H]2C(=O)[C@]3(O)C(=O)[C@@H](C(N)=O)C(=O)[C@@H](N(C)C)[C@@H]3[C@@H](O)[C@H]12 | inactive
18 | O=C(Nc1ccc(Br)cc1)c1ccc(N2C(=O)c3ccc(C(=O)Nc4ccc(Br)cc4)cc3C2=O)cc1 | inactive
19 | C[C@@H]1O[C@@H](O[C@H]2[C@@H](Oc3cc(O)c4c(c3)O[C@H](c3ccc(O)cc3)CC4=O)O[C@H](CO)[C@@H](O)[C@@H]2O)[C@H](O)[C@H](O)[C@H]1O | inactive
20 | C[C@H](O)C#Cc1ccc2c(c1)O[C@H](CN(C)C(=O)CN(C)C)[C@H](C)CN([C@H](C)CO)S2(=O)=O | inactive
21 | O=C(C[C@@H]1CC[C@H]2[C@@H](COC[C@H](O)CN2C(=O)Nc2cccc(Cl)c2)O1)NCCCN1CCOCC1 | active
22 | Cc1ccc(NC(=O)Nc2cc(C(F)(F)F)ccc2F)cc1Nc1ccc2c(c1)NC(=O)/C2=C\c1ccc[nH]1 | inactive
23 | C=CC1=C(C(=O)O)N2C(=O)[C@@H](NC(=O)/C(=N\OCC(=O)O)c3csc(N)n3)[C@H]2SC1 | active

Row | SMILES | growth inhibition call
24 | O=C1O[C@H](c2ccccc2)[C@H](c2ccccc2)N2[C@H]1[C@@H](C(=O)O)[C@]1(C(=O)Nc3ccc(Cl)cc31)[C@H]2c1ccc(F)cc1 | active
25 | CC(=O)OCC1=C(C(=O)O)N2C(=O)[C@@H](NC(=O)CSc3ccncc3)[C@H]2SC1 | active
26 | C[C@H]1CN([C@@H](C)CO)C(=O)c2cc(C3=CCCC3)cnc2O[C@H]1CN(C)C(=O)Nc1ccc(C(F)(F)F)cc1 | inactive
27 | COc1ccc(S(=O)(=O)Nc2ccc3c(c2)C(=O)N([C@@H](C)CO)C[C@H](C)[C@H](CN(C)C(=O)Nc2ccccc2)OCCCC[C@H](C)O3)cc1 | inactive
28 | C[C@H]1CN([C@@H](C)CO)C(=O)Cc2cc(NS(C)(=O)=O)ccc2O[C@H]1CN(C)S(=O)(=O)c1ccccc1 | inactive
29 | CN1CCN(CC(=O)N2c3ccccc3C(=O)Nc3cccnc32)CC1.Cl.Cl | inactive
30 | CN([NH2+][O-])c1ccc(O)c(O)c1 | inactive
31 | C[C@@H]1CN([C@H](C)CO)C(=O)c2cccc(NC(=O)Nc3ccc(C(F)(F)F)cc3)c2O[C@H]1CN(C)C(=O)Nc1ccccc1 | inactive
32 | CC(OC1OCCN(C(C)c2nc(=O)[nH][nH]2)C1c1ccc(F)cc1)c1cc(C(F)(F)F)cc(C(F)(F)F)c1 (configuration not stated) | inactive
33 | COc1ccc(C2=N[C@@H](c3ccc(Cl)cc3)[C@@H](c3ccc(Cl)cc3)N2C(=O)N2CCNC(=O)C2)c(OC(C)C)c1 | active
34 | COCCOC(=O)N1C(=O)[C@@]2(c3cc(C#CCC(C(=O)OC)C(=O)OC)ccc31)[C@H](C(=O)N1CCCCCCC1)[C@H]1C(=O)O[C@H](c3ccccc3)[C@H](c3ccccc3)N1[C@@H]2c1ccc(O)cc1 | active
35 | COC(=O)c1c(-c2c(Cl)cccc2Cl)noc1-c1cnn(-c2cccc(Cl)c2)c1C(F)(F)F | inactive
36 | C[C@@H]1CCCCO[C@H](CN(C)C(=O)Nc2ccc(C(F)(F)F)cc2)[C@H](C)CN([C@@H](C)CO)C(=O)c2cc(NS(=O)(=O)c3cn(C)cn3)ccc2O1 | inactive
37 | Cc1nnc(SCC2=C(C(=O)[O-])N3C(=O)C(NC(=O)Cn4cnnn4)C3SC2)s1.[Na+] (configuration not stated) | active
38 | NCCNC(=O)c1nc(-c2ccc(Br)o2)no1 | inactive
39 | C[C@]1(C(=O)NCC(F)(F)F)c2ccccc2C(=O)N(Cc2cc(C(F)(F)F)cc(C(F)(F)F)c2)[C@H]1c1ccc(CO)cc1 | inactive
40 | O=C(N[C@H](c1ccc(Cl)cc1)c1ccsc1)C1CCN(Cc2ccc(Oc3ccccc3)cc2)CC1 | inactive
41 | O=C(N[C@@H](c1ccc2c(c1)OCO2)c1ccccn1)C1CCN(CCOc2ccc(Cl)cc2Cl)CC1 | inactive
42 | CC1=C(C(=O)O)N2C(=O)C(NC(=O)C(N)c3ccccc3)C2SC1 (configuration not stated) | inactive
43 | COc1ccc(NC(=O)N(C)C[C@H]2OCCCC[C@H](C)Oc3ccc(NC(=O)NC4CCCCC4)cc3C(=O)N([C@@H](C)CO)C[C@H]2C)cc1 | inactive
44 | C[C@@H]1CCCCO[C@@H](CN(C)C(=O)C2CCCCC2)[C@@H](C)CN([C@@H](C)CO)C(=O)c2cc(NS(=O)(=O)c3cccs3)ccc2O1 | inactive
45 | N[C@@H]1CC[C@@H](c2ccc(Cl)c(Cl)c2)c2ccccc21 | active
46 | C[C@@H]1CN([C@@H](C)CO)C(=O)c2cc(NS(=O)(=O)c3cn(C)cn3)ccc2O[C@@H](C)CCCCO[C@@H]1CN(C)S(=O)(=O)c1cccs1 | inactive

Row | SMILES | growth inhibition call
47 | [N-]=[N+]=N[C@]1(CO)O[C@@H](n2ccc(N)nc2=O)[C@@H](O)[C@@H]1O | inactive
48 | O=c1cc(CN2CC[C@H](N3CCOCC3)[C@H](CCCO)C2)nc2c(O)cccn12 | inactive
49 | OC[C@H]1COc2ccccc2O1 | inactive
50 | CN(C)C(=O)c1ccc(-c2cccc(-c3nc(C(=O)NC4CCCC4)cc4c3[C@@H](CCO)N([S@](=O)C(C)(C)C)C4)c2)cc1 | inactive
51 | C[C@@H]1CCCCO[C@@H](CN(C)C(=O)Nc2ccc(C(F)(F)F)cc2)[C@H](C)CN([C@@H](C)CO)C(=O)c2cc(NC(=O)c3ccncc3)ccc2O1 | inactive
52 | C[C@H](CO)N1C[C@H](C)[C@@H](CN(C)Cc2ccc(C(=O)O)cc2)Oc2ccc(NC(=O)Cn3cnnn3)cc2C1=O | inactive
53 | O=C(C[C@@H]1CC[C@@H]2[C@H](COC[C@@H](O)CN2C(=O)Nc2ccc(Cl)cc2)O1)NCCc1ccncc1 | inactive
54 | CN[C@@H]1[C@@H](O[C@@]2(C)O[C@H](CO)[C@@H](N)[C@H](O)[C@H]2O)O[C@H]2C[C@@H](N)[C@@H](O[C@H]3[C@H](O)[C@@H](O)[C@H](N)C[C@@H]3N)O[C@@H]2[C@@H]1O | inactive
55 | CN1C(=O)[C@@]2(c3cc(Cl)ccc31)[C@H](C(=O)O)[C@H]1C(=O)O[C@H](c3ccccc3)[C@H](c3ccccc3)N1[C@@H]2c1ccc(F)cc1 | active
56 | C[C@H](CO)N1C[C@H](C)[C@@H](CN(C)S(=O)(=O)c2ccccc2)OCCCC[C@H](C)Oc2ccc(NC(=O)c3ccccc3)cc2C1=O | inactive
57 | O=C(C[C@@H]1CC[C@H]2[C@@H](COC[C@@H](O)CN2C(=O)Nc2cccc(F)c2)O1)NCCCN1CCOCC1 | inactive
58 | CO[C@H](CN(C)C(=O)C1CCOCC1)[C@H](C)CN(C(=O)Nc1ccc(C(F)(F)F)cc1)[C@H](C)CO | active
59 | C[N+](C)(CCOc1ccccc1)Cc1ccccc1.O=C(O)c1cc2ccccc2c(Br)c1O | inactive
60 | COc1ccc(NC(=O)Nc2ccc3c(c2)C(=O)N([C@H](C)CO)C[C@H](C)[C@H](CN(C)C(=O)C2CCCCC2)OCCCC[C@H](C)O3)cc1 | inactive
61 | C=CC1=C(C(=O)O)N2C(=O)[C@@H](NC(=O)/C(=N/O)c3csc(N)n3)[C@H]2SC1 | active
62 | CC(=O)OCC1=C(C(=O)[O-])N2C(=O)C(NC(=O)Cc3cccs3)C2SC1.[Na+] (configuration not stated) | active
63 | Cc1ccnc(NC(=O)Cn2cnc3c2c(=O)n(C)c(=O)n3C)c1 | inactive
64 | Cc1ccc(S(=O)(=O)N(C)C[C@H]2OCCCC[C@H](C)Oc3ccc(NC(=O)NC4CCCCC4)cc3C(=O)N([C@H](C)CO)C[C@@H]2C)cc1 | inactive
65 | C[C@H](O)C#Cc1cnc2c(c1)C(=O)N([C@H](C)CO)C[C@H](C)[C@@H](CN(C)C(=O)Nc1ccc(C(F)(F)F)cc1)O2 | inactive
66 | C[C@@H]1CCCCO[C@@H](CN(C)CC2CCCCC2)[C@@H](C)CN([C@@H](C)CO)C(=O)c2cc(NC(=O)C3CCCCC3)ccc2O1 | inactive
67 | COc1ccc(S(=O)(=O)N(C)C[C@@H]2Oc3ccc(NC(=O)Nc4cccc5ccccc45)cc3C(=O)N([C@@H](C)CO)C[C@@H]2C)cc1 | inactive
